Laboratory results taken from the supplement of paper PMC9262897, “Low-cost anti-mycobacterial drug discovery using engineered E. coli” (Nature Communications, 2022).
Where a name gives a salt, the structure may show the parent alone. ± gives the standard deviation of the averaged measurements.

Test system: E. coli TESEC Mtb DapB
Assay: growth (OD600 after 10 h); higher = more growth (less inhibition)
Conditions: arabinose induction (level): High; compound 0.1 mM; raw OD600 reference: median of DMSO wells […], cell-free background 0.041
Experimental: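 TESEC E. coli strains in which the native enzyme is deleted and replaced by arabinose-inducible Mtb Asd, DapB, CysH or TrpD, each grown in its selective medium. Strains were screened against the Prestwick library at 0.1 mM and 1% DMSO in 384-well format at low and high arabinose induction. Growth is read as OD600 after 10 h in triplicate.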

Row | Compound | growth
1 | N[C@@H]1C[C@H]1c1ccccc1 [Tranylcypromine hydrochloride] | 0.183 ± 0.0098
2 | C[C@]12CC[C@@H]3c4ccc(OC(=O)N(CCCl)CCCl)cc4CC[C@H]3[C@@H]1CC[C@@H]2O [Estramustine] | 0.173 ± 0.0048
3 | CNC(C)(C)Cc1ccccc1 [Mephentermine hemisulfate] | 0.208 ± 0.012
4 | O=P1(N(CCCl)CCCl)NCCCO1 (stereo not given) [Cyclophosphamide] | 0.205 ± 0.019
5 | C#C[C@]1(O)CC[C@H]2[C@@H]3CCC4=CC(=O)CC[C@]4(C)[C@H]3CC[C@@]21C [Ethisterone] | 0.179 ± 0.0098
6 | COc1ccc(Cc2nccc3cc(OC)c(OC)cc23)cc1OC [Papaverine hydrochloride] | 0.148 ± 0.0024
7 | CC(C)CC(N(C)C)C1(c2ccc(Cl)cc2)CCC1 (stereo not given) [Sibutramine HCl] | 0.161 ± 0.014
8 | CCN(CC)C(C)C(=O)c1ccccc1 (stereo not given) [Amfepramone hydrochloride] | 0.202 ± 0.018
9 | CN1C(=O)CCS(=O)(=O)C1c1ccc(Cl)cc1 (stereo not given) [Chlormezanone] | 0.193 ± 0.0088
10 | CC[C@@H](C(N)=O)N1CCCC1=O [Levetiracetam] | 0.188 ± 0.0023
11 | CC(=O)[C@H]1CC[C@H]2[C@@H]3CC[C@H]4C[C@H](O)CC[C@]4(C)[C@H]3C(=O)C[C@]12C [Alfaxalone] | 0.155 ± 0.031
12 | COc1cc2c(cc1OC)C(C)NCC2 (stereo not given) | 0.212 ± 0.013
13 | CC(=O)NC1CCSC1=O (racemic) [N-Acetyl-DL-homocysteine Thiolactone] | 0.226 ± 0.0088
14 | COc1ccc2c(c1)[C@]13CCCC[C@@H]1[C@H](C2)N(C)CC3 [Dextromethorphan hydrobromide monohydrate] | 0.17 ± 0.015
15 | COc1ccc(C(=O)N2CCCC2=O)cc1 [Aniracetam] | 0.214 ± 0.0098
16 | Cc1cc(C(C#N)c2ccc(Cl)cc2)c(Cl)cc1NC(=O)c1cc(I)cc(I)c1O (stereo not given) [Closantel] | 0.0896 ± 0.013
17 | CN1[C@@H]2CC[C@H]1C[C@@H](OC(=O)C(CO)c1ccccc1)C2 (stereo not given in full) [Atropine sulfate monohydrate] | 0.199 ± 0.015
18 | C[C@]12CC[C@H](O)C[C@H]1CC[C@@H]1[C@@H]2C[C@@H](O)[C@]2(C)[C@@H](C3=CC(=O)OC3)CC[C@]12O [Digoxigenin] | 0.1864 ± 0.00095
19 | C(#CCN1CCCC1)CN1CCCC1 [Tremorine dihydrochloride] | 0.2 ± 0.015
20 | CNC(=O)Oc1ccc2c(c1)[C@]1(C)CCN(C)[C@@H]1N2C [Eserine hemisulfate salt] | 0.187 ± 0.015

Same assay, conditions: arabinose induction (level): Low; compound 0.1 mM; raw OD600 reference: median of DMSO wells 0.227, cell-free background 0.041

Row | Compound | growth
21 | N[C@@H]1C[C@H]1c1ccccc1 [Tranylcypromine hydrochloride] | 0.23 ± 0.012
22 | C[C@]12CC[C@@H]3c4ccc(OC(=O)N(CCCl)CCCl)cc4CC[C@H]3[C@@H]1CC[C@@H]2O [Estramustine] | 0.187 ± 0.015
23 | CNC(C)(C)Cc1ccccc1 [Mephentermine hemisulfate] | 0.221 ± 0.0061
24 | O=P1(N(CCCl)CCCl)NCCCO1 (stereo not given) [Cyclophosphamide] | 0.216 ± 0.029
25 | C#C[C@]1(O)CC[C@H]2[C@@H]3CCC4=CC(=O)CC[C@]4(C)[C@H]3CC[C@@]21C [Ethisterone] | 0.219 ± 0.02
26 | COc1ccc(Cc2nccc3cc(OC)c(OC)cc23)cc1OC [Papaverine hydrochloride] | 0.161 ± 0.0073
27 | CC(C)CC(N(C)C)C1(c2ccc(Cl)cc2)CCC1 (stereo not given) [Sibutramine HCl] | 0.185 ± 0.012
28 | CCN(CC)C(C)C(=O)c1ccccc1 (stereo not given) [Amfepramone hydrochloride] | 0.218 ± 0.021
29 | CN1C(=O)CCS(=O)(=O)C1c1ccc(Cl)cc1 (stereo not given) [Chlormezanone] | 0.207 ± 0.011
30 | CC[C@@H](C(N)=O)N1CCCC1=O [Levetiracetam] | 0.229 ± 0.023
31 | CC(=O)[C@H]1CC[C@H]2[C@@H]3CC[C@H]4C[C@H](O)CC[C@]4(C)[C@H]3C(=O)C[C@]12C [Alfaxalone] | 0.203 ± 0.028
32 | COc1cc2c(cc1OC)C(C)NCC2 (stereo not given) | 0.232 ± 0.0067
33 | CC(=O)NC1CCSC1=O (racemic) [N-Acetyl-DL-homocysteine Thiolactone] | 0.242 ± 0.019
34 | COc1ccc2c(c1)[C@]13CCCC[C@@H]1[C@H](C2)N(C)CC3 [Dextromethorphan hydrobromide monohydrate] | 0.232 ± 0.031
35 | COc1ccc(C(=O)N2CCCC2=O)cc1 [Aniracetam] | 0.246 ± 0.011
36 | Cc1cc(C(C#N)c2ccc(Cl)cc2)c(Cl)cc1NC(=O)c1cc(I)cc(I)c1O (stereo not given) [Closantel] | 0.0929 ± 0.01
37 | CN1[C@@H]2CC[C@H]1C[C@@H](OC(=O)C(CO)c1ccccc1)C2 (stereo not given in full) [Atropine sulfate monohydrate] | 0.247 ± 0.019
38 | C[C@]12CC[C@H](O)C[C@H]1CC[C@@H]1[C@@H]2C[C@@H](O)[C@]2(C)[C@@H](C3=CC(=O)OC3)CC[C@]12O [Digoxigenin] | 0.244 ± 0.0061
39 | C(#CCN1CCCC1)CN1CCCC1 [Tremorine dihydrochloride] | 0.234 ± 0.059
40 | CNC(=O)Oc1ccc2c(c1)[C@]1(C)CCN(C)[C@@H]1N2C [Eserine hemisulfate salt] | 0.206 ± 0.0057
